25 compounds from PubChem BioAssay (Tox21) can be followed below.

Where “and” joins values, the source holds several entries; their conditions need not be identical. Equal values may be shown once. Records with an inconclusive call do not appear. Some compounds were tested as several samples or in several runs, with calls that do not always agree. Calls of active or inactive are those of the source. Unless noted, calls come from the whole dose curve; as a rule, active = well fitted curve in the direction sought with a large enough effect in the repeat runs; inconclusive = weak or mixed curves; inactive = no such curve, though single readings can be large; an effect the other way counts as inactive or inconclusive.

Assay [1] in a line: qHTS assay to identify small molecule antagonists of the thyroid receptor (TR) signaling pathway - cell viability counter screen (AID 743064). Note: nearly all actives have a fitted effect of over 50% in size. Note: potency is the fitted concentration of half-maximal effect. A digest of the protocol:
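In rat pituitary GH3.TRE-Luc reporter cells co-exposed to compound and 1 nM T3 for 23.5 h, cytotoxicity was assessed with CellTiter-Fluor in the same wells, read by fluorescence.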

Assay [2] is described as follows: qHTS assay to identify small molecule antagonists of the thyroid receptor (TR) signaling pathway (AID 743065). Note: nearly all actives have a fitted effect of over 55% in size. Note: potency is the fitted concentration of half-maximal effect. A digest of the protocol: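 Antagonism measured as loss of luciferase signal in GH3 cells stably carrying a TRE-luciferase reporter, co-treated with compound and T3 (1 nM final) for 23.5 h at 37 C. Viability was read in the same well by CellTiter-Fluor.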
On the technique in general: qHTS replaces the single test concentration by a dilution series.

Assay [3] relates to thyroid hormone receptor (rat, GH3 cells). Kind of assay: qHTS assay to identify small molecule agonists of the thyroid receptor (TR) signaling pathway (AID 743066; calls by dose curve).
Assay [4] has as its target Estrogen receptor (Homo sapiens) (UniProt P03372). Nature of the assay: qHTS assay to identify small molecule antagonists of the estrogen receptor alpha (ER-alpha) signaling pathway (AID 743069; active = well fitted curve in the direction sought with a large enough effect in the signal ratio in the repeat runs, not every such curve was filed as active; the % refers to the signal ratio). Summed up:
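ER-alpha-UAS-bla GripTite HEK293 line; 2% charcoal-stripped FBS overnight; plated, 4 hr 37C/5% CO2; cpd in DMSO + 17beta-estradiol, 18 hr 37C; LiveBLAzer B/G FRET substrate 2 hr RT; fluorescence intensity.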

The nature of assay [5]: qHTS assay to identify small molecule antagonists of the estrogen receptor alpha (ER-alpha) signaling pathway - cell viability counter screen (AID 743074; calls by dose curve;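 note: HEK293 cells carrying ER-alpha-UAS-bla reporter stimulated with 17beta-estradiol; nearly all actives have a fitted effect of over 45% in size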).
For assay [6], the target named is Estrogen receptor (Homo sapiens) (UniProt P03372). Kind of assay: qHTS assay to identify small molecule agonists of the estrogen receptor alpha (ER-alpha) signaling pathway (AID 743075; calls by dose curve;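 note: HEK293 GripTite cells with ER-alpha and UAS-driven beta-lactamase reporter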).
Chain of Estrogen receptor (Homo sapiens) (P03372 whole entry, looked up): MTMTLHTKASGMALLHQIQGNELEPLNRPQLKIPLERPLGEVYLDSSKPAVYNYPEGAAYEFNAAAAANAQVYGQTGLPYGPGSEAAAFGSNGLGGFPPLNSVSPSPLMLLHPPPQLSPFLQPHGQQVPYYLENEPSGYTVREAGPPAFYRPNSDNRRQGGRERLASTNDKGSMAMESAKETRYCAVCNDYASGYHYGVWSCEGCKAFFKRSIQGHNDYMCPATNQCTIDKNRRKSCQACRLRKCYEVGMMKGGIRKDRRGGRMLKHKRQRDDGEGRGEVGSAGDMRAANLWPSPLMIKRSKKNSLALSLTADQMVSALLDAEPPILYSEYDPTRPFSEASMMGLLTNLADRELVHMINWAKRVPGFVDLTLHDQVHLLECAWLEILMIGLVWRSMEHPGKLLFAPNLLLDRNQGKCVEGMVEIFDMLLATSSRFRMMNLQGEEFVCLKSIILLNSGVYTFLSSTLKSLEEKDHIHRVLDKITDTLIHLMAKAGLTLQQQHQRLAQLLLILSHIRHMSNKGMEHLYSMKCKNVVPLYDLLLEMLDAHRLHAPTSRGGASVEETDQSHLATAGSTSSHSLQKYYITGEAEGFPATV
The target is the same in assay [7]. Nature of the assay: qHTS assay to identify small molecule agonists of the estrogen receptor alpha (ER-alpha) signaling pathway using the BG1 cell line (AID 743079). Note: nearly all actives have a fitted effect of over 20% in size. Note: potency is the fitted concentration of half-maximal effect.
The nature of assay [8]: qHTS assay to identify small molecule antagonists of the estrogen receptor alpha (ER-alpha) signaling pathway using the BG1 cell line (AID 743080; calls by dose curve;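 note: BG1 cells stimulated with 17beta-estradiol alongside compound; series mostly up to about 70 µM; nearly all actives have a fitted effect of over 25% in size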). A digest of the protocol: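 BG1Luc4E2, endogenous ER-alpha, 4xERE-luc; 5 d charcoal-stripped FBS, phenol red free; 24 h plating; cpd + 17beta-estradiol 21.5 h, 37 C/5% CO2; CellTiter-Fluor viability 30 min, then ONE-Glo luciferase 30 min RT.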

Assay [9] can be described thus: qHTS assay to identify small molecule antagonists of the estrogen receptor alpha (ER-alpha) signaling pathway using the BG1 cell line - cell viability counter screen (AID 743081).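 Note: compound given together with 17beta-estradiol as the ER stimulus; nearly all actives have a fitted effect of over 45% in size.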 Note: potency is the fitted concentration of half-maximal effect.
The next assay addresses Aromatase (Homo sapiens) (UniProt P11511). Nature of the assay: qHTS assay to identify aromatase inhibitors (AID 743083). Note: nearly all actives have a fitted effect of over 55% in size. Note: potency is the fitted concentration of half-maximal effect.

Chain of Aromatase (Homo sapiens) (P11511 whole entry, looked up): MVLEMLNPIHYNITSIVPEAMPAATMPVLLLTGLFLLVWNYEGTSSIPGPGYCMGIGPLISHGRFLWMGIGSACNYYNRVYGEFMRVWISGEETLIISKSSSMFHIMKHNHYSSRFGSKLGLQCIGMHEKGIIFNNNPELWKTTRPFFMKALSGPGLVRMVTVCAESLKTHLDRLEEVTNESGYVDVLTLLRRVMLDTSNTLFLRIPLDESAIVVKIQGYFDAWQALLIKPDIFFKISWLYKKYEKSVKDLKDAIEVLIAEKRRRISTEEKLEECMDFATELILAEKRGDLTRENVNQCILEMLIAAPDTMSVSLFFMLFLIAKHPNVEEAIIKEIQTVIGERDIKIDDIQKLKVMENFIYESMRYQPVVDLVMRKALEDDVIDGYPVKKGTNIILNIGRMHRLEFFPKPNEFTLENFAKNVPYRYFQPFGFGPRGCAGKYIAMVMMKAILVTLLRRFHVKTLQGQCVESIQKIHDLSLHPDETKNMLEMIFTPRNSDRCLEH

Consider `CC(C)(C)S`, for which the Potency result in assay [1], in assay [2], in [3], in assay [4], in [5] and in assay [6] was “inactive” throughout. Moreover, the Potency entry (in assay [7]; in [8]; in [9]; in the assay with Aromatase (Homo sapiens)) was “inactive” each time.
Take `CC[C@H]1OC(=O)[C@H](C)[C@@H](O[C@H]2C[C@@](C)(OC)[C@@H](O)[C@H](C)O2)[C@H](C)[C@@H](O[C@@H]2O[C@H](C)C[C@H](N(C)C)[C@H]2O)[C@](C)(O)C[C@@H](C)/C(=N\OCOCCOC)[C@H](C)[C@@H](O)[C@]1(C)O`: the Potency entry in assay [1] is “inactive and 32.1 µM (active)”; in [9], “inactive and 18.1 µM (active)”. The Potency result in assay [2], in [3], in assay [5], in assay [6], in [7] and in [8] was “inactive” each time. Besides, the Potency entry with Aromatase (Homo sapiens) was “inactive”.
As to `CCCCCCCCCCCCCCCC(=O)OCC`, the Potency entry in [1], in [2], in assay [3], in assay [4], in [5] and in [6] was “inactive” each time. In addition, the Potency result (in assay [7]; in assay [8]; in assay [9]; in the assay with Aromatase (Homo sapiens)) was “inactive” in each case.
As for `CC(C)(C)C(O)/C=C/c1ccc2c(c1)OCO2` (configuration not stated), the Potency entry in assay [1], in assay [2], in assay [3], in assay [4], in assay [5] and in assay [6] was “inactive” each time. Further, the Potency entry (in assay [8]; with Aromatase (Homo sapiens)) was “inactive” each time.
As to `c1ccc(CNc2ncnc3c2ncn3C2CCCCO2)cc1` (configuration not stated), the Potency result in [1], in [2], in assay [3], in assay [4], in [5] and in assay [6] was “inactive” each time. In addition, the Potency entry (in [9]; with Aromatase (Homo sapiens)) was “inactive” each time. Also, the Potency in assay [7] is 3.44 µM (active).
As for `O=C(C(=O)c1ccco1)c1ccco1`, the Potency entry in assay [1], in [2], in [3], in assay [4], in [5] and in assay [6] was “inactive” each time. The Potency result (in [7]; in assay [8]; in assay [9]; with Aromatase (Homo sapiens)) was “inactive” in each case.
Take `C/C(C=O)=C\c1ccccc1`: the Potency entry in assay [1], in [2], in assay [3], in assay [4], in assay [5] and in assay [6] was “inactive” in each case. For the same compound, the Potency entry (in [7]; in assay [9]; in the assay with Aromatase (Homo sapiens)) was “inactive” in each case.
With `O=[N+]([O-])c1ccc2ncccc2c1`, the Potency result in [1], in assay [2], in [3], in [5], in [6] and in assay [7] was “inactive” in each case. Besides, the Potency result (in assay [8]; in assay [9]; with Aromatase (Homo sapiens)) was “inactive” each time.
Take `CCN(Cc1cccc(S(=O)(=O)O)c1)c1ccc(C(=C2C=CC(=[N+](CC)Cc3cccc(S(=O)(=O)O)c3)C=C2)c2ccccc2S(=O)(=O)[O-])cc1`: the Potency in assay [1] was 34.5 µM (active); in assay [2], 15.4 µM (active); in assay [9] it was 38.7 µM (active); with Aromatase (Homo sapiens) it was 17.3 µM (active). In addition, the Potency result in assay [3], in assay [4] and in [6] was “inactive” in each case.
Regarding `O=C(O)c1cccc(Oc2ccccc2)c1`, the Potency entry in assay [1], in [2], in assay [3], in assay [4], in assay [5] and in assay [6] was “inactive” each time. Besides, the Potency entry (in assay [7]; in [8]; in assay [9]; in the assay with Aromatase (Homo sapiens)) was “inactive” each time.
As for `O=P(O)(O)Oc1ccccc1`, the Potency entry in assay [1], in assay [2], in assay [3], in assay [4], in assay [5] and in assay [6] was “inactive” throughout. In addition, the Potency result (in [7]; in assay [8]; in [9]; with Aromatase (Homo sapiens)) was “inactive” in each case.
Regarding `Cc1ccc(Nc2c(F)cccc2Cl)c(CC(=O)O)c1`, the Potency result in assay [1], in [2], in assay [3], in [4], in assay [5] and in [6] was “inactive” each time. The Potency entry (in assay [7]; in assay [8]; in assay [9]; in the assay with Aromatase (Homo sapiens)) was “inactive” throughout.
With `CC1=C2[C@@H]([C@H](C)CC[C@H]2/C=C(\C)C(=O)O)[C@H](O)C1`, the Potency result in assay [1], in assay [2], in assay [3], in [5], in [6] and in [7] was “inactive” each time. Besides, the Potency result (in [8]; in assay [9]; in the assay with Aromatase (Homo sapiens)) was “inactive” each time.
With `CCOCCC(=O)OCC`, the Potency result in [1], in [2], in assay [3], in assay [4], in assay [5] and in assay [6] was “inactive” in each case. The Potency result (in [7]; in assay [8]; in [9]; with Aromatase (Homo sapiens)) was “inactive” in each case.
In the case of `CNC1CCCN(c2c(F)cc3c(=O)c(C(=O)O)cn(C4CC4)c3c2OC)C1` (configuration not stated), the Potency result in assay [1], in [2], in assay [3], in assay [4], in [5] and in assay [6] was “inactive” throughout. In addition, the Potency entry (in assay [7]; in [8]; in assay [9]; with Aromatase (Homo sapiens)) was “inactive” throughout.
On to `O=C(/C=C/c1ccc([N+](=O)[O-])cc1)c1ccccc1`, for which the Potency result in [1], in assay [3], in assay [4], in assay [5], in [7] and in [9] was “inactive” in each case. The Potency entry with Aromatase (Homo sapiens) was “inactive”. Moreover, the Potency in assay [2] was 61.3 µM (active).
As for `CC(=O)Oc1cccc(O)c1`, the Potency result in assay [1], in assay [2], in assay [3], in [4], in assay [5] and in assay [6] was “inactive” in each case. Besides, the Potency entry (in assay [7]; in [9]; with Aromatase (Homo sapiens)) was “inactive” throughout.
Take `CCCCCCC(O)CCOC(C)=O` (configuration not stated): the Potency result in [1], in [2], in [3], in assay [4], in [5] and in assay [6] was “inactive” throughout. The Potency entry (in assay [7]; in assay [8]; in [9]; in the assay with Aromatase (Homo sapiens)) was “inactive” in each case.
For the compound `Cc1cc([N+](=O)[O-])ccc1N`, the Potency result in assay [1], in assay [2], in assay [3], in [4], in [6] and in assay [8] was “inactive” each time. Further, in assay [9], the Potency result is “inactive”.
On to `O=C(Nc1ccc(C(=O)O)c(O)c1)c1ccccc1`, for which the Potency result in assay [1], in assay [2], in [3], in assay [4], in assay [5] and in assay [6] was “inactive” in each case. Also, the Potency result (in [7]; in [8]; in assay [9]; with Aromatase (Homo sapiens)) was “inactive” in each case.
Consider `N[C@@H](Cc1cc(I)c(O)c(I)c1)C(=O)O`, for which the Potency result in [1], in [2], in assay [3], in [4], in assay [6] and in [7] was “inactive” throughout. Also, the Potency entry (in [8]; with Aromatase (Homo sapiens)) was “inactive” each time.
Take `Cc1ccc(N(CCO)CCO)cc1`: the Potency entry in [1], in assay [2], in assay [3], in assay [4], in [5] and in assay [6] was “inactive” in each case. Besides, the Potency result (in [7]; in assay [8]; in [9]; in the assay with Aromatase (Homo sapiens)) was “inactive” throughout.
Turning to `CN(C)CC/C=C1\c2ccccc2Sc2ccc(Cl)cc21`, the Potency in [1] and in [2] was 11.9 µM (active) throughout. The Potency entry in assay [3], in [5], in assay [6], in assay [7], in [8] and in assay [9] was “inactive” each time.
On to `SCCc1cnccn1`, for which the Potency entry in assay [1], in assay [2], in [3], in assay [4], in assay [8] and in assay [9] was “inactive” each time. For the same compound, the Potency entry with Aromatase (Homo sapiens) is “inactive”.
On to `C=C(C)C(=O)OCCC(F)(F)C(F)(F)C(F)(F)C(F)(F)C(F)(F)C(F)(F)F`, for which the Potency result in [1], in assay [2], in [3], in assay [4], in assay [5] and in assay [6] was “inactive” in each case. Moreover, the Potency result (in assay [7]; in [8]; in assay [9]; in the assay with Aromatase (Homo sapiens)) was “inactive” each time.
